The list is not random: actives were taken first. Their share in the collection is about 3.5%.
KCNK3 inh: human KCNK3 channel inhibitors, primary screen, CHO cells, FluxOR thallium flux, B-score. Potassium channel subfamily K member 3 (Homo sapiens), O14649. FluxOR fluorescence; active compounds read low. B-score at 10 µM. 0.84% of 340,000 active. AID 602410, 2012;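 active means B-score under library mean minus 4 SD, starting fluorescence ratio at most library mean plus 5 SD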;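 further: more negative B-score means stronger inhibition of thallium flux through KCNK3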
Target sequence (O14649 whole entry, looked up): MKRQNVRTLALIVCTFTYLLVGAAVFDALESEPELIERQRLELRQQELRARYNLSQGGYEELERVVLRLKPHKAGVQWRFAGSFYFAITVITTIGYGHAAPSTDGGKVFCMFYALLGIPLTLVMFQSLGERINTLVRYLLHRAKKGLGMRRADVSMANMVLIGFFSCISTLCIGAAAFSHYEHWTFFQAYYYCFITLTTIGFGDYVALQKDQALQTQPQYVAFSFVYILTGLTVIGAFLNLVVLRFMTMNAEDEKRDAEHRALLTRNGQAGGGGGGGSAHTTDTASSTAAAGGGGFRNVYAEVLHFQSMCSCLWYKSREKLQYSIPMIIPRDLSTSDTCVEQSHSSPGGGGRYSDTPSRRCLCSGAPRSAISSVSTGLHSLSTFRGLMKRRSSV
TMEM16A inh: TMEM16A chloride channel inhibitors, primary screen, cell-based, HTS | Anoctamin-1 (Mus musculus), Q8BHY3 | HEK293 TMEM16A/YFP iodide influx fluorescence, ionomycin | normalized B-score (activity score, 25-100; higher = stronger inhibition) at 10 µM | 1.2% of 310,000 active | AID 588511, 2011;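 active means ratio plate-corrected score three or more library SD toward inhibition, starting fluorescence score within five deviations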;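 further: score derived from kinetic fluorescence span divided by baseline fluorescence per well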
Kir21 inh: inhibitors of mouse Kir2.1 inward-rectifier potassium channel; Inward rectifier potassium channel 2 (Mus musculus), P35561; AID 1672, 2009; B-score at 10 µM; 0.85% of 310,000 active; HEK293-Kir2.1, FluxOR thallium flux fluorescence; active compounds read low;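 active means fluorescence ratio B-score at or below minus 3 SD of library scores, with starting-brightness B-score within 2 SD, cut at about -4.2 in these data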;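 further: channel flux triggered by added potassium and thallium sulfate stimulus; B-score of peak minus minimum fluorescence over baseline after thallium stimulus; more negative B-score means stronger Kir2.1 block with less thallium influx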
KCNK9 inh: KCNK9 potassium channel inhibitors, primary screen, HEK293 cells, thallium flux | Potassium channel subfamily K member 9 (Homo sapiens), Q9NPC2 | FluxOR thallium flux fluorescence; active compounds read low | B-score at 10 µM | 1.2% of 310,000 active | AID 488922, 2010;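 active means ratio B-score over 3 SD below the library mean, with starting fluorescence within 5 SD of its mean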;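 further: negative B-score means less thallium flux so channel inhibition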
ANO1 activ: TMEM16A chloride channel activators or potentiators, primary screen, cell-based, HTS; Anoctamin-1 (Mus musculus), Q8BHY3; HEK293 TMEM16A/YFP-H148Q/I152L, iodide quench fluorescence; active compounds read low; B-score at 10 µM; 0.3% of 340,000 active;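 active means fluorescence-ratio B-score plate-corrected deviation score at least 3 library SD below zero, with starting fluorescence score within 5 deviations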;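 further: channel opened by trigger with iodide after compound preincubation; score built on the fluorescence ratio of max minus min over baseline; more negative score means more quench and so TMEM16A activation or potentiation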
KCNK3 inh conf: retest of human KCNK3 channel inhibitors, confirmation, CHO cells, FluxOR thallium flux, triplicate; shares compounds with KCNK3 inh; FluxOR fluorescence; 0% buffer, 100% carvedilol maximal block; ratio percent of control, % at 10 µM; 99% of 2,400 active;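 active means ratio percent of control, averaged over triplicates, above buffer control mean plus 5 SD, cut at about 64% in these data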;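 further: ratio is the fluorescence rise from min to max over baseline after thallium stimulus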
KCNK3 uninduced: thallium flux inhibition in non-induced cells, primary screen, counter-screen for KCNK3 inhibitor project, cell-based, non-induced KCNK3 line, FluxOR thallium, triplicate; shares compounds with KCNK3 inh; non-induced KCNK3 parental cells; active compounds read low; thallium flux ratio (lower = more inhibition) at 10 µM; 40% of 2,400 active; AID 651747, 2012;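 active means thallium flux ratio, averaged over three wells, more than 5 SD below the buffer control mean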;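 further: host cells are CHO cells without KCNK3 induction; ratio is peak minus trough fluorescence over baseline then normalized to buffer controls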
Starred values were filed as active, the others as inactive; i = inactive; . = not tested or not shown.

SMILES | KCNK3 inh | TMEM16A inh | Kir21 inh | KCNK9 inh | ANO1 activ | KCNK3 inh conf | KCNK3 uninduced
CCOc1ccc(CSc2nc(C)cc(COC)c2C#N)cc1OCC | i | i | -2.4 | i | i | . | .
CC(=O)c1cccc(NC(=O)CSc2nnc(C(C)N(C)C)n2Cc2ccccc2)c1 (stereo not drawn) | i | i | -0.87 | i | i | . | .
Cc1ccc(-c2nc(C(Cl)Cl)c3ccccc3n2)cc1 | -9.2* | i | 0.54 | i | i | 114* | i
Cc1noc(-c2ccccc2)c1NC(=O)Nc1ccc(Cl)cc1 | -11* | i | 1.1 | i | i | 106* | i
Cc1nnc(SCC(=O)N2CCCCC2)s1 | i | i | 0 | i | i | . | .
Cc1nc(N2CCN(Cc3ccc4c(c3)OCO4)CC2)c2cc(-c3ccccc3)sc2n1 | -10* | i | -1.3 | i | i | 95* | i
COc1ccc(NC(=O)c2cc3ccccc3cc2OC)cc1 | -11* | i | 0.85 | i | i | 112* | i
CCn1c(SCC(=O)Nc2cccc(F)c2)nc2c(c1=O)SC(C)C2 (stereo not drawn) | -8.9* | i | -0.85 | i | i | 88* | i
COc1ccc(OC)c(C(=O)COC(=O)c2cc(C)oc2C)c1 | -10* | i | 1.5 | i | i | 119* | i
Cc1ccc(-c2cc(-c3ccccc3)nc(Cl)n2)cc1 | -11* | i | 1 | i | i | 130* | 0.11*
Cn1c(SCc2ccc(Br)cc2)nc2ccccc2c1=O | -9.5* | i | -0.26 | i | i | 123* | 0.13*
COc1cccc(N(CC(=O)NC2CC3CCC2C3)S(=O)(=O)c2ccccc2)c1 (stereo not drawn) | i | i | -0.11 | i | i | . | .
O=C(Nc1ccnn1C1CCN(CCCC2CCCC2)CC1)c1ccccc1Cl | i | i | 0.5 | i | i | . | .
O=S1(=O)c2ccccc2OC(COCc2ccccc2)CN1Cc1ccccc1 (stereo not drawn) | i | . | . | . | i | . | .
CN1CCN(c2nc(-c3cccs3)nc3ccccc23)CC1 | i | i | 0.45 | i | i | . | .
COc1nc(C)nc(NC(=O)NS(=O)(=O)c2ccc(C)cc2)n1 | i | i | 0 | i | i | . | .
COc1ccccc1NC(=O)c1ccc(COc2ccccc2OC)cc1 | -8.8* | i | -0.02 | i | i | 103* | i
CCCNCc1cc(Br)ccc1OCC(=O)NCCc1ccccc1 | i | i | -1.8 | i | i | . | .
O=C(c1nnsc1S(=O)(=O)c1ccc(Cl)cc1)N1CCOCC1 | i | . | -1.7 | i | i | . | .
CC1=[N+](C)c2c(ccc3cccnc23)C1(C)C | -12* | . | . | . | i | 119* | i
O=C(CN1C(=O)NC2(CCCC2)C1=O)Nc1nc(-c2ccc(F)c(F)c2)cs1 | i | . | . | . | i | . | .
O=C(Nc1ccc(F)cc1)C1CCCN(C2=NS(=O)(=O)c3ccccc32)C1 (stereo not drawn) | i | . | . | . | i | . | .
Cc1cc(Cl)ccc1C(=O)C1CCCN(C(=O)CCn2cncn2)C1 (stereo not drawn) | i | i | 1.4 | i | i | . | .
O=S(=O)(c1ccccc1)[C@@]1(c2ccc(Br)cc2)C[C@@H]2ON=C(c3ccccc3)[C@@H]2C1 | i | i | -0.86 | i | i | . | .
O=C(COc1ccc(Br)cc1CNCCc1ccccc1)NCc1ccccc1 | -11* | i | -3 | i | i | 102* | i
SMILES | KCNK3 inh | TMEM16A inh | Kir21 inh | KCNK9 inh | ANO1 activ | KCNK3 inh conf | KCNK3 uninduced
COc1ccccc1C(=O)Nc1ccc(Cc2ccncc2)cc1 | i | i | -0.79 | i | i | . | .
CC(C)CC(=O)Nc1cccc(-c2nc3ccccc3[nH]2)c1 | -11* | i | 0.42 | i | i | 124* | 0.12*
Cc1cccc(CNC(=O)c2ccc(NC(=O)C3=CSCCO3)cc2)c1 | i | i | -0.95 | i | i | . | .
O=C(N/N=C/c1c[nH]c2ccccc12)c1ccn(Cc2ccc(Cl)cc2Cl)n1 | -9.3* | i | -0.37 | i | i | 106* | 0.15*
c1csc(CNc2nc(-c3cccs3)nc3ccccc23)c1 | -11* | i | -2.1 | i | i | 108* | i
Cc1cccc(CC(=O)N2CCCC2)c1 | i | i | -0.01 | i | i | . | .
c1ccc(-c2nc(NCc3cccnc3)c3ccccc3n2)cc1 | -9.2* | i | -1.5 | i | i | 111* | 0.15*
C/C(=N\N=C1\NC(=O)C(Cc2ccccc2)S1)c1ccccc1 (stereo not drawn) | -10* | i | 1 | i | i | 103* | 0.16*
CCCCN(Cc1ccco1)C(=O)C1CCCN(c2ncnc3c2nc2n3CCCCC2)C1 (stereo not drawn) | -11* | i | 0.08 | i | i | 97* | i
O=C(CSc1nnc(-c2ccncc2)n1Cc1ccco1)Nc1ccccc1Cl | i | i | -2.7 | i | . | . | .
Cc1cc(CN2CCOCC2)c(O)c(C2(C)CCCCC2)c1 | -9.7* | i | 0.34 | i | i | 108* | i
Cc1cc(NC(=O)c2cc3ccccc3o2)ccc1NC(=O)c1ccccc1 | -10* | i | 0.74 | i | i | 0 | i
O=C(NCCCN1CCOCC1)c1sc2cc(Cl)ccc2c1Cl | i | i | -3 | i | i | . | .
CC(NC(=O)COc1ccccc1)C(=O)NCc1ccccc1Cl (stereo not drawn) | i | . | . | . | i | . | .
OC(CNCc1ccc(-c2ccccc2)cc1)c1ccccc1 (stereo not drawn) | i | i | -0.06 | i | i | . | .
CCc1ccc2c(CN(C)Cc3ccc(OC(F)F)c(OC)c3)cc(=O)oc2c1 | -16* | i | 2.4 | i | i | 128* | 0.15*
O=C(c1ccccc1Br)N1N=C(c2ccccc2)CC1c1ccccc1F (stereo not drawn) | i | i | 1.7 | i | i | . | .
O=C(Nc1cc(Cl)ccc1N1CCCCC1)c1cccs1 | -14* | i | -0.95 | -7.3* | i | 128* | 0.12*

Source: PubChem BioAssay
